Assays:
Details in all cases: concentration: 1 μM, replicates: in singlicate; n = 1
EIF2AK1 = system: EIF2AK1
EPHA1 = system: EPHA1
EPHA2 = system: EPHA2
EPHA3 = system: EPHA3
EPHA4 = system: EPHA4
EPHA5 = system: EPHA5
EPHA6 = system: EPHA6
EPHA7 = system: EPHA7
EPHA8 = system: EPHA8
EPHB1 = system: EPHB1
EPHB2 = system: EPHB2
EPHB3 = system: EPHB3
EPHB4 = system: EPHB4
EPHB6 = system: EPHB6
ERBB2 = system: ERBB2
ERBB3 = system: ERBB3
ERBB4 = system: ERBB4
ERK1 = system: T1, ERK1
T1 construct: gene MAPK3

ERK2 = system: T2, ERK2
T2 construct: gene MAPK1

ERK3 = system: T3, ERK3
T3 construct: gene MAPK6
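Further: KINOMEscan kinase panel screen.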

Structure (SMILES) | %Inh (EIF2AK1) [%] | %Inh (EPHA1) [%] | %Inh (EPHA2) [%] | %Inh (EPHA3) [%] | %Inh (EPHA4) [%] | %Inh (EPHA5) [%] | %Inh (EPHA6) [%] | %Inh (EPHA7) [%] | %Inh (EPHA8) [%] | %Inh (EPHB1) [%] | %Inh (EPHB2) [%] | %Inh (EPHB3) [%] | %Inh (EPHB4) [%] | %Inh (EPHB6) [%] | %Inh (ERBB2) [%] | %Inh (ERBB3) [%] | %Inh (ERBB4) [%] | %Inh (ERK1) [%] | %Inh (ERK2) [%] | %Inh (ERK3) [%]
Fc1cccc(COc2ccc(Nc3ncnc4cc[nH]c34)cc2Cl)c1 | 23 | 2 | 15 | 0 | 18 | 20 | 7 | 4 | 1 | 9 | 20 | 0 | 22 | 19 | 100 | 11 | 83 | 8 | 24 | 22
Clc1cc(Nc2ncnc3cc[nH]c23)ccc1OCc1ccccn1 | 3 | 11 | 12 | 0 | 24 | 14 | 27 | 1 | 0 | 1 | 15 | 21 | 25 | 35 | 100 | 24 | 73 | 0 | 18 | 0
Fc1cccc(COc2ccc(Nc3ncnc4sc(-c5ccc[nH]5)cc34)cc2Cl)c1 [GW707818] | 0 | 0 | 0 | 18 | 0 | 0 | 0 | 0 | 4 | 1 | 15 | 0 | 0 | 16 | 100 | 0 | 88 | 0 | 0 | 3
CS(=O)(=O)CCNCc1ccc(-c2ccc3ncnc(Nc4ccc(OCc5ccccc5)c(Cl)c4)c3c2)o1.Cl [GW574783] | 0 | 3 | 1 | 0 | 13 | 0 | 15 | 0 | 8 | 3 | 0 | 18 | 8 | 28 | 100 | 69 | 90.8 | 4 | 0 | 0
Cc1ccc(C)c(NC(=O)NCCNc2ccnc(Nc3ccc(F)cc3)n2)c1 [GSK1379878] | 0 | 6 | 11 | 0 | 0 | 0 | 0 | 0 | 3 | 0 | 0 | 0 | 0 | 11 | 0 | 3 | 38 | 0 | 0 | 0
Fc1cccc(COc2ccc(Nc3ncnc4nn5ccccc5c34)cc2Cl)c1 [GW689066] | 0 | 11 | 12 | 0 | 0 | 0 | 9 | 0 | 0 | 4 | 0 | 16 | 0 | 1 | 98.2 | 27 | 95.2 | 0 | 0 | 0
COc1ccc(NC(=O)c2ccc(-c3cc(-c4nnc(C)o4)ccc3C)cc2)cc1 [GW595885] | 0 | 8 | 7 | 0 | 7 | 0 | 0 | 0 | 6 | 0 | 10 | 13 | 6 | 0 | 18 | 0 | 7 | 0 | 0 | 0
Cn1cc(-c2ccc3c(c2)CCN3C(=O)Cc2cccc(C(F)(F)F)c2)c2c(N)ncnc21 [GSK2606414] | 1 | 3 | 0 | 0 | 0 | 0 | 0 | 4 | 14 | 15 | 0 | 0 | 0 | 18 | 0 | 0 | 0 | 0 | 0 | 2
CC(=O)Nc1n[nH]c2ncc(-c3ccccc3)cc12 [SB-548492] | 0 | 17 | 0 | 2 | 8 | 15 | 29 | 0 | 32 | 15 | 0 | 16 | 14 | 36 | 0 | 0 | 29 | 12 | 11 | 1
CCn1c(-c2ccncc2)nc2cnccc21 [SB-735216] | 19 | 23 | 5 | 99.1 | 10 | 0 | 16 | 0 | 14 | 0 | 16 | 11 | 7 | 8 | 0 | 33 | 0 | 0 | 0 | 0

Source: paper PMC5540273 (PLoS ONE, 2017)
